This is an account of results in PubChem BioAssay.

The structures appear in SMILES notation. The source made the active and inactive calls.

Experiment [1] can be described thus: binders of probe aFSTL3 on microarray, primary screen, stem cell growth factor project, biochemical, small-molecule microarray, fluorescence 635/667 (AID 1064).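 Further: measures binding of the biotinylated anti-FSTL3 antibody to printed compounds.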 The settings on record: higher = more signal.
Experiment [2] in a line: binders from COS7 lysate, DM2A8 probe, primary screen, torsin A project, cell lysate, small-molecule microarray, fluorescence 635/667 (AID 1065). The settings on record: higher = more signal, COS7 lysate expressing mutant human TOR1A.
Experiment [3] is described as follows: binders of probe aFGF2 on microarray, primary screen, stem cell growth factor project, biochemical, small-molecule microarray, fluorescence 635/667 (AID 1067).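 Further: measures binding of biotinylated aFGF2 protein to printed compounds on slides; z-score merges feature fluorescence and signal-to-noise across triplicate slides.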 The settings on record: higher = more signal.
The nature of experiment [4]: binders of probe aFGF10 on microarray, primary screen, stem cell growth factor project, biochemical, small-molecule microarray, fluorescence 635/667 (AID 1071).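 Further: score merges 667 nm spot intensity and signal to noise from triplicate slides.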 The settings on record: higher = more signal.
Experiment [5] concerns the target Neurogenic locus notch homolog protein 2 (Homo sapiens) (UniProt Q04721). Kind of experiment: Notch2 binders on small-molecule microarrays, primary screen, biochemical, small-molecule microarray, 635 nm fluorescence, stem cell growth factors (AID 1073). The settings on record: Notch2 binding, higher = more signal.
Experiment [6] addresses Pro-neuregulin-1, membrane-bound isoform (Homo sapiens) (UniProt Q02297). Briefly: NRG1 binders on small-molecule microarrays, primary screen, psychiatric disease protein project, biochemical, small-molecule microarray, fluorescence 635/667 (AID 1075).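 Further: score combines 667 nm spot fluorescence with signal to noise.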 The settings on record: NRG1 binding, 635 nm fluorescence, higher = more signal.
For experiment [7], the system named is Neuregulin-1 EGF-like domain. Briefly: binders of neuregulin-1 EGF-like domain, primary screen, biochemical, small-molecule microarray, 635 nm fluorescence (AID 1081).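 Further: binding of the protein to compounds printed on small-molecule microarray slides.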 The settings on record: small-molecule microarray binding, higher = more signal.
Experiment [8] is described as follows: FRG1 promoter luciferase signal modulators, primary screen, FRG1 inhibition for FSHD, cell-based, C2C12 myotubes, firefly/Renilla luciferase, luminescence (AID 1084). The settings on record: higher = more signal, called active from +8 up or from −8 down.
The nature of experiment [9]: binders of probe aFST on microarray, primary screen, stem cell growth factor project, biochemical, small-molecule microarray, fluorescence 635/667 (AID 1086).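 Further: score merges 667 nm fluorescence with signal-to-noise of each printed compound spot.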 The settings on record: higher = more signal.
Experiment [10] in a line: binders of probe aHhip on microarray, primary screen, stem cell growth factor project, biochemical, small-molecule microarray, fluorescence 635/667 (AID 1087).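 Further: score merges spot fluorescence at 667nm with spot signal to noise ratio.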 The settings on record: higher = more signal.
In experiment [11] the test system is PRMT1 (protein arginine N-methyltransferase 1). Briefly: PRMT1 binders on small-molecule microarrays, primary screen, biochemical, small-molecule microarray, 635 nm fluorescence (AID 1088).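 Further: binding of Prmt1 protein to compounds spotted on small-molecule microarray slides.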 The settings on record: small-molecule microarray binding, higher = more signal.
Experiment [12] is described as follows: yeast growth modulation, basal conditions, primary screen, YJM789 clinical isolate, OD600, 24 h (AID 1089).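 Further: growth of clinical yeast isolate S. cerevisiae YJM 789 seeded 1000 cells per well; test concentration not given here.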 The settings on record: S. cerevisiae YJM789 growth, higher = more signal, called active from +8 up or from −8 down.
Experiment [13] in a line: fission yeast growth modulation, primary screen, strain 972, OD600, 24 h, no modulator (AID 1090).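 Further: basal condition with compound alone and no growth modifier present; test concentration not given here.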 The settings on record: S. pombe 972 growth, higher = more signal, called active from +8 up or from −8 down.
Experiment [14] in a line: S. cerevisiae growth modulation with rapamycin, primary screen, strain BY4716, OD600, 96 h (AID 1091). Further: test concentration not given here. The settings on record: higher = more signal, called active from +8 up or from −8 down.
Experiment [15] addresses Torsin-1A-interacting protein 2 (Homo sapiens) (UniProt Q8NFQ8). Briefly: LULL1 binders on small-molecule microarray, primary screen, cell lysate, human LULL1 lysate, 635/667 nm fluorescence (AID 1092).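 Further: probe is lysate of COS7 cells overexpressing human LULL1; score merges per-feature 667 nm fluorescence with signal-to-noise.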 The settings on record: hLULL1 lysate binding, 635 nm fluorescence, higher = more signal.
The nature of experiment [16]: E. coli growth modulation, two-sided OD650, primary screen, E. coli filamentation project, strain DRC41, 24 h (AID 1093).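 Further: MC1000 strain lacking acrAB efflux and sulA so SOS filamentation is blocked; test concentration not given here.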 The settings on record: OD650, 24 h, higher = more signal, called active from +8 up or from −8 down.
Experiment [17] can be described thus: small-molecule microarray binders of probe aLefty2, primary screen, biochemical, biotinylated probe, 635/667 nm fluorescence (AID 1094).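 Further: score merges spot fluorescence near 667 nm with spot signal-to-noise ratio.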 The settings on record: higher = more signal.
For experiment [18], the system named is Noggin (protein binding on small-molecule microarray). Briefly: Noggin binders on small-molecule microarray, primary screen, biochemical, 635/667 nm fluorescence (AID 1095).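 Further: score merges 667 nm feature fluorescence with signal to noise over triplicate slides.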 The settings on record: 635 nm fluorescence, higher = more signal.
In experiment [19] the target is Neurogenic locus notch homolog protein 3 (Homo sapiens) (UniProt Q9UM47). Kind of experiment: NOTCH3 binders on small-molecule microarray, primary screen, biochemical, 635/667 nm fluorescence (AID 1096). The settings on record: NOTCH3 binding, 635 nm fluorescence, higher = more signal.
Experiment [20] is described as follows: small-molecule microarray binders of probe aEGFR, primary screen, biochemical, biotinylated probe, 635/667 nm fluorescence (AID 1097).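 Further: probe is a biotinylated anti-EGFR antibody binding compounds printed on slides; score combines fluorescence near 667 nm and signal to noise of each spot.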 The settings on record: higher = more signal.

Sequence of Torsin-1A-interacting protein 2 (Homo sapiens) (Q8NFQ8 whole entry, looked up): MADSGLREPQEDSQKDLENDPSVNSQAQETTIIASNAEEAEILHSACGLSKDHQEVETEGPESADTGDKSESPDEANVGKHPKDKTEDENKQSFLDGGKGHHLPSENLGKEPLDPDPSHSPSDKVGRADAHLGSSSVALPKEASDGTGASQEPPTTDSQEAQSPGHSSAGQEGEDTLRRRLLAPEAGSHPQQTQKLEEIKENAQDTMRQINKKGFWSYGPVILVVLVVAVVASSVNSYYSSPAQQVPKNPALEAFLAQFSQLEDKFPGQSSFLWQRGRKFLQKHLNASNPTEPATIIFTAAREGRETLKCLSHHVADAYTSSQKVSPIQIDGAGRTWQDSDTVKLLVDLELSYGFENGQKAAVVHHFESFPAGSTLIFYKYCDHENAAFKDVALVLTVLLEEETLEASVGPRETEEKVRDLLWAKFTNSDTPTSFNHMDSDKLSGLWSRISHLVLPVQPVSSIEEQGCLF
Sequence of Neurogenic locus notch homolog protein 2 (Homo sapiens) (Q04721 whole entry, looked up, canonical isoform): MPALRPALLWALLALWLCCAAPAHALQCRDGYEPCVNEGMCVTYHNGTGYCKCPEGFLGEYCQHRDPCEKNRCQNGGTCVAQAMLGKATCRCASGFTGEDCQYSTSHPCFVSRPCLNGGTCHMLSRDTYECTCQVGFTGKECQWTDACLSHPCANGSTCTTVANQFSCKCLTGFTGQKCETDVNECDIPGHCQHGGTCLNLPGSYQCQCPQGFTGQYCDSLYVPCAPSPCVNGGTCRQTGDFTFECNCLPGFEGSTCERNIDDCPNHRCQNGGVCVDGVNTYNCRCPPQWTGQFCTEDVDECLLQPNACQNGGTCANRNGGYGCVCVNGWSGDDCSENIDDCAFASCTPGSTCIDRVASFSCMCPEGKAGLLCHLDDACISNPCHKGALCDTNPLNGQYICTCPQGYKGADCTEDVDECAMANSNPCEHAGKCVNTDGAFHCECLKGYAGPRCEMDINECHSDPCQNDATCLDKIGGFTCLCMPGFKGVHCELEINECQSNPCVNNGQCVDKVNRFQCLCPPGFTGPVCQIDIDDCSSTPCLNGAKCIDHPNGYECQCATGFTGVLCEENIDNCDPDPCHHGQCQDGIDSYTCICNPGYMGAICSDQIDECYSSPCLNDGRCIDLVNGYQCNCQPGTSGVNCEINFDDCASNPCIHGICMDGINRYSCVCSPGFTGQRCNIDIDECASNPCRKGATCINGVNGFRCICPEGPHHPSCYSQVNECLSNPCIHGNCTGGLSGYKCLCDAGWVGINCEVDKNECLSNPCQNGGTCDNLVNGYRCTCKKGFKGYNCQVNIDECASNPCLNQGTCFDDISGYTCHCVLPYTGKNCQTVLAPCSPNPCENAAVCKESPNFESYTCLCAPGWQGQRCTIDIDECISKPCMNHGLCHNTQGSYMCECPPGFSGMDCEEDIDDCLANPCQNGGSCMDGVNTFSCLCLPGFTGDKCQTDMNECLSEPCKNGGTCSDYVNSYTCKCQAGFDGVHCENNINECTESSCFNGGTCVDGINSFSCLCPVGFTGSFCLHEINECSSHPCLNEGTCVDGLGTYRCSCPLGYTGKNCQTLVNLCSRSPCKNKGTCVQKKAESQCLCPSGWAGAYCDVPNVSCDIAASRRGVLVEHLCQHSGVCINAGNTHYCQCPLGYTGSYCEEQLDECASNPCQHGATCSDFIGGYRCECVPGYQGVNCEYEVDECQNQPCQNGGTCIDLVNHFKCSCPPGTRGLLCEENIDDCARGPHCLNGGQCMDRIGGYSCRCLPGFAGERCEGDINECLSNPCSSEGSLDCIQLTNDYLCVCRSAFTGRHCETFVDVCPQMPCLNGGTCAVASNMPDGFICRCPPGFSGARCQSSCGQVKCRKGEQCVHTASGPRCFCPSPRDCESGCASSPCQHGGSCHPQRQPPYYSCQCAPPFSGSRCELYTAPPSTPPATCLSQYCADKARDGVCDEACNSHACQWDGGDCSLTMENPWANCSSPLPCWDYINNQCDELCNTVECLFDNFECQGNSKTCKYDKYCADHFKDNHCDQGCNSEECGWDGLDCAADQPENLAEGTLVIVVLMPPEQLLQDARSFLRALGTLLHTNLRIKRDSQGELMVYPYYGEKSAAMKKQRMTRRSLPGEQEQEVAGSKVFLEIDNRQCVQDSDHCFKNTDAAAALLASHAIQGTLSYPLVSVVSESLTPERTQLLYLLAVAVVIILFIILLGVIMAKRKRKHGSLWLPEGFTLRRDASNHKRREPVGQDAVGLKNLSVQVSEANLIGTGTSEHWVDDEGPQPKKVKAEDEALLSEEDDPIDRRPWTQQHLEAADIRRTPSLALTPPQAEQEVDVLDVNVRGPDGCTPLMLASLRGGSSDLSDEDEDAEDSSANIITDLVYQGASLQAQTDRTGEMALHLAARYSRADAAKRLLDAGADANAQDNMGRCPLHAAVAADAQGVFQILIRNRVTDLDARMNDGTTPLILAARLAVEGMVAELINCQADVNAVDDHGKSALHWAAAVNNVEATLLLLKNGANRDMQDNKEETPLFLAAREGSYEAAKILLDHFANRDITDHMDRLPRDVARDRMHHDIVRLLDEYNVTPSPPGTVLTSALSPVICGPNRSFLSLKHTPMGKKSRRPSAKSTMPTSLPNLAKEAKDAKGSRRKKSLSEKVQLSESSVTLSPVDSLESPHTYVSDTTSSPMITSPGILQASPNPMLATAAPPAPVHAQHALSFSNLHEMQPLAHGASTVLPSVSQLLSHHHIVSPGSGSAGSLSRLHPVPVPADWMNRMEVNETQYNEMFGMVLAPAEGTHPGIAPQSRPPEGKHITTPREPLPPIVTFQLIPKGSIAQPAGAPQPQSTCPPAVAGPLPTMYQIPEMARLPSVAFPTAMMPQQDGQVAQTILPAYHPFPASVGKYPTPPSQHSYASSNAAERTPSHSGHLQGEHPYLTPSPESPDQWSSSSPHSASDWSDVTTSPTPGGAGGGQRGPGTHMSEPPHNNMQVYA
Sequence of Pro-neuregulin-1, membrane-bound isoform (Homo sapiens) (Q02297 whole entry, looked up, the tested form may be a part, canonical isoform): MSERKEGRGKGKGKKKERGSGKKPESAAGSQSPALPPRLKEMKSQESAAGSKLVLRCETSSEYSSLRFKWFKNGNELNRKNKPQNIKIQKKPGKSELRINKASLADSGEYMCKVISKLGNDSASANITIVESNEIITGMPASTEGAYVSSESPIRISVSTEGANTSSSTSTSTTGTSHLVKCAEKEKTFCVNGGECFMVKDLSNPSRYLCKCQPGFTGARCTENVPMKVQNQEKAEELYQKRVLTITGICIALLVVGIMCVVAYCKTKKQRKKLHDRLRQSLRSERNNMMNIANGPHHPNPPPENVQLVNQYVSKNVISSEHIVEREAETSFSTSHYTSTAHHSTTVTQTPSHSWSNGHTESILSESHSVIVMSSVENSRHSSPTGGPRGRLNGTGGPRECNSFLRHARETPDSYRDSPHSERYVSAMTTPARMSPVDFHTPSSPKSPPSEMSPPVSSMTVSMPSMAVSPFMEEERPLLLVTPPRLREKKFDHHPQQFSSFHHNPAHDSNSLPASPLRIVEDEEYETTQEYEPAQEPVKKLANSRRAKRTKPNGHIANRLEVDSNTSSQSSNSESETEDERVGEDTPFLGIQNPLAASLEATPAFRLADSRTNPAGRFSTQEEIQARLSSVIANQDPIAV

On to `C[C@]12C(=O)N(CCCO)[C@@H]3C(=O)N(c4ccc(Cl)cc4)CC=CC31O[C@@H]1/C=C\CCCOC(=O)C12` (stereo not given in full), for which the composite z-score was -0.157 in [1]; -0.549 in experiment [2]; -0.0895 in experiment [3]; -0.512 in experiment [4]; -1.37 in experiment [5]; -0.0724 in [6]. In addition, the composite z-score was 1.13 in experiment [7]; -0.67 in [9]; -0.363 in experiment [10]; 0.868 in experiment [11]; 3.16 in experiment [15]; -0.262 in experiment [17]. The results for the composite z-score in experiment [18], in experiment [19] and in [20] were -0.441, -0.123 and -0.261, respectively. Further, the z-score is 1.43 (inactive) in experiment [8]; -1.65 (inactive) in experiment [12]; -1.51 (inactive) in experiment [13]; -0.488 (inactive) in experiment [14]; -0.298 (inactive) in experiment [16].
On to `CC(C)c1ccc(NN2C(C(O)c3ccccn3)C=CC3C(=O)N(c4ccccc4)C(=O)C32)cc1` (stereo not given), for which the composite z-score was -0.311 in experiment [1]; 0.205 in [2]; 0.235 in [3]; 1.17 in [4]; 1.64 in [5]; 1.64 in [6]. The composite z-score in experiment [7] came out at 1.42; in experiment [9], 1.49; in experiment [10], 0.347; in experiment [11] it was 1.5; in experiment [15], 3.7; in [17] it was 0.0038. For the same compound, the composite z-score came to 1.7 in experiment [18], 1.05 in experiment [19] and 0.154 in experiment [20]. Also, the z-score in [8] was 3.43 (inactive); in experiment [12], 0.485 (inactive); in experiment [13] it was -0.951 (inactive); in experiment [14] it was -0.252 (inactive); in experiment [16], -0.405 (inactive).
In the case of `CC1(C)[C@@H]2CC(C(O)C3C=CC4C(=O)N(c5ccccc5)C(=O)C4N3Nc3ccccc3F)=C[C@@H]1C2` (stereo not given in full), the composite z-score was -0.168 in [1]; 0.159 in [2]; -0.0092 in [3]; 1.03 in [4]; 1.54 in [5]; 1.28 in experiment [6]. The composite z-score in experiment [7] is 1.14; in experiment [9] it was 0.955; in experiment [10], -0.228; in experiment [11] it was 1.53; in experiment [15], 3.19; in experiment [17] it was 0.155. The values for the composite z-score in experiment [18], in experiment [19] and in experiment [20] were 0.791, 1.06 and 0.0066, respectively. Besides, the z-score in [8] was -3.65 (inactive); in [12], -0.601 (inactive); in experiment [13] it was 0.5 (inactive); in experiment [14], -0.382 (inactive); in experiment [16], -0.117 (inactive).
For `COCCOC(=O)N1C(=O)[C@@]2(c3cc(C#Cc4ccc(OC)cc4)ccc31)[C@H](c1ccc(OCCO)cc1)N1[C@H](c3ccccc3)[C@H](c3ccccc3)OC(=O)[C@H]1[C@@H]2C(N)=O`, the composite z-score in experiment [1] was 0.261; in experiment [2] it was 1.24; in [3], -0.0128; in experiment [4], 0.646; in [5] it was 1.46; in experiment [6], 1.25. Besides, the composite z-score was determined as 1.26 in [7]; 0.851 in [9]; 0.0972 in experiment [10]; 1.54 in experiment [11]; 1.64 in [15]; 0.172 in experiment [17]. Besides, the composite z-score stood at 1.45 in experiment [18], 1.02 in experiment [19] and 0.0593 in experiment [20]. Also, the z-score in [8] is 1.06 (inactive); in [12], 1.37 (inactive); in experiment [13], 1.87 (inactive); in experiment [14] it was 5.01 (inactive); in experiment [16] it was 1.37 (inactive).
For `CN(C)CCCC[C@@H]1NC(=O)[C@H]2C[C@@H](C(=O)NCCCCCCNC(=O)CS)[C@@H](c3ccc(O)cc3)N2C1=O`, the composite z-score was 0.0462 in experiment [1]; 0.576 in experiment [2]; -0.116 in experiment [3]; 0.165 in experiment [4]; -0.549 in experiment [5]; 0.848 in [6]. Further, the composite z-score is 1.11 in experiment [7]; -0.337 in [9]; -0.125 in experiment [10]; 1.17 in [11]; 3.31 in experiment [15]; -0.0785 in experiment [17]. Moreover, the composite z-score was 1.58 in experiment [18], 0.196 in [19] and -0.173 in experiment [20]. In addition, the z-score is 1.15 (inactive) in experiment [8]; -1.22 (inactive) in [12]; -0.225 (inactive) in [13]; -0.342 (inactive) in experiment [14]; 0.937 (inactive) in experiment [16].
